# ± gives the standard deviation of the averaged measurements.
# Test system: HT-1080
# Experiment: relative cell viability with RSL3 co-treatment (fraction of control); higher = stronger protection from RSL3-induced ferroptosis (higher viability)
# Details: 10 µM
# 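Further: viability read as CCK-8 absorbance at 450 nm in cells co-exposed to the GPX4 inhibitor RSL3, relative to a 0.01% DMSO vehicle control.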
row,SMILES,relative cell viability
1,CC(C)(C)c1cc(C=C(C#N)C#N)cc(C(C)(C)C)c1O [Tyrphostin 9],0.413 ± 0.021
2,CCN1CCN(C(=O)Cc2ccc(Nc3ncc(F)c(Nc4ccc(C(=O)Nc5ccccc5Cl)cc4)n3)cc2)CC1 [Aurora A Inhibitor I],0.473 ± 0.13
3,COc1ccc2c(c1)/C(=C/c1cnc[nH]1)C(=O)N2,0.797 ± 0.011
4,O=c1[nH]c2ccc(Cl)cc2c(N[C@@H]2CN3CCC2CC3)c1-c1nc2ccccc2[nH]1,0.63 ± 0.046
5,CC(C)(C)c1cc(C=C(C#N)C#N)cc(Br)c1O,0.473 ± 0.015
6,C/C(O)=C(\C#N)C(=O)Nc1cc(Br)ccc1Br,0.54 ± 0.085
7,COc1ccc(N(C(=O)Oc2c(C)cccc2C)c2ccnc(Nc3ccc(N4CCN(C)CC4)cc3)n2)c(OC)c1,0.8133 ± 0.0058
8,Cn1cc(C2=C(c3cn(C4CCN(Cc5ccccn5)CC4)c4ccccc34)C(=O)NC2=O)c2ccccc21,0.807 ± 0.061
9,Cc1ccccc1-n1c(Cn2ncc3c(N)ncnc32)nc2cccc(C)c2c1=O,0.727 ± 0.049
